Most compounds without a hit are left out; they make up all but 11% or so of the library.
Tau fluor cs: Counterscreen qHTS for Inhibitors of Tau Fibril Formation, Fluorescence Polarization; tau K18 P301L Alexa594 fluorescence, heparin fibrillization; Potency, µM (series often up to 57.7 µM), for inactives: top-dose activity change, negative = decrease; hit rate 0.93% among 280,000; note: potency is the fitted concentration of half-maximal effect; nearly all actives have a fitted effect of over 55% in size
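Human tau K18 P301L (15 uM unlabeled, 0.24 uM Alexa 594-labeled) in 100 mM sodium acetate pH 7 with 20 uM heparin, 6 hr at 37 C. ThT 30 uM added, 1 hr ambient; Alexa 594 FP and total fluorescence read at 555/632 nm.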
Tau ThT inhib: qHTS for Inhibitors of Tau Fibril Formation, Thioflavin T Binding | hit rate 2.1% among 270,000 | recombinant tau K18 P301L, heparin-induced fibrillization, ThT fluorescence | Potency, µM (highest dose often 57.4 µM), for the others: at the highest dose activity, negative = inhibition, usual class: inhibitors | Microtubule-associated protein tau (Homo sapiens), P10636; note: potency is the fitted concentration of half-maximal effect; nearly all actives have a fitted effect of over 55% in size
Target sequence (P10636 561-689 P618L limits assumed): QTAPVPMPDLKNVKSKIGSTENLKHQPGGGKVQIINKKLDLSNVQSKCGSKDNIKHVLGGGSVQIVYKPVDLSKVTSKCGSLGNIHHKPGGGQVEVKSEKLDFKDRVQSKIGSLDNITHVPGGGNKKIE
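Using a mix of unlabeled (15 uM) and Alexa 594-labeled (0.24 uM) tau K18 P301L, heparin-triggered fibrillization over 6 hr at 37 C was scored by ThT fluorescence.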
Tau FP inhib: qHTS for Inhibitors of Tau Fibril Formation, Fluorescence Polarization; Potency, µM (titrated, usually from 57.7 µM), for the others: at the top dose activity, negative = inhibition, actives largely listed as inhibitors; Microtubule-associated protein tau (Homo sapiens), P10636; AID 1468, 2008; K18 P301L tau heparin fibrillization, Alexa594 FP, 6 h; hit rate 0.39% among 280,000; note: potency is the fitted concentration of half-maximal effect; nearly all actives have a fitted effect of over 55% in size
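Compound effects on tau fibrillization are measured by Alexa 594 fluorescence polarization (ex 555, em 632 nm). K18 P301L tau is used at 15 uM with 0.24 uM labeled tracer, and 20 uM heparin induces aggregation over 6 hr at 37 C.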
Sfp inh: qHTS Assay for Inhibitors of Bacillus subtilis Sfp phosphopantetheinyl transferase (PPTase) | 4'-phosphopantetheinyl transferase ffp (Bacillus subtilis), Q9F4F7 | Biochemical Sfp PPTase activity, qHTS | Potency, µM, inactives show largest response in the series, negative = inhibition, most hits filed as inhibitors | hit rate 3.5% among 310,000;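 note: the enzyme is Sfp with the accession as filed and its product quenches rhodamine fluorescence; potency is the fitted concentration of half-maximal effect; 0% = enzyme reaction without inhibitor and -100% = no enzyme wells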
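Fluorescence-quenching assay with 15 nM Sfp, 5 uM rhodamine-CoA and 12.5 uM BHQ-2-labelled ybbR peptide in pH 7.6 Hepes/MgCl2 buffer. Enzyme was pre-incubated with compound for 15 min at room temperature. Rate was taken from the 30-min fluorescence change (525/598 nm).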
FBPA coupling cs: qHTS Assay for Inhibitors of Fructose-1,6-bisphosphate Aldolase from Giardia Lamblia: Coupling assay counterscreen | coupling enzyme system counterscreen, AmpLite Red fluorescence | activity change, negative = inhibition, % at 58.2 µM, hits read low | hit rate 0.67% among 290,000; in the data active = activity change below about -30%
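Final compound at 57.5 uM, incubated 10 min at RT with coupling enzyme reagent (glyceraldehyde-3-phosphate), then 20 min with substrate and AmpLite Red detection. Fluorescence read at 525/598 nm; tests interference with the coupling assay, not aldolase inhibition.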
G9a block: qHTS Assay for Inhibitors of Histone Lysine Methyltransferase G9a. G9a H3K9 monomethylation, AlphaScreen, 2 h. AID 504332, 2011. Potency, µM (highest dose often 102 µM), for inactives: top-dose activity, negative = inhibition, usual class: inhibitors. hit rate 8.8% among 350,000; note: potency is the fitted concentration of half-maximal effect; nearly all actives have a fitted effect of over 75% in size
Target sequence (Q96KQ7 913-1193 limits assumed): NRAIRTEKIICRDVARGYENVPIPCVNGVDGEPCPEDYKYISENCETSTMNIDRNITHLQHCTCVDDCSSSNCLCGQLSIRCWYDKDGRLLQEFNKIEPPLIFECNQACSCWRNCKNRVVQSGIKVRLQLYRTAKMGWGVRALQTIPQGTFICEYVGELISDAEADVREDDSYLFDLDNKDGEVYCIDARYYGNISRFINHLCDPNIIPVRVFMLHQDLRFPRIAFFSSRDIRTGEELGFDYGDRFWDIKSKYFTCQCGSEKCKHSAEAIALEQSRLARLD
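G9a (20 nM) was preincubated 15 min with compound, then reacted 2 h at room temperature with 500 nM biotin-H3K9 peptide and 20 µM SAM. Monomethyl-H3K9 detected by AlphaScreen using anti-H3K9me1 antibody.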
The depositor's hits bear a star; [ ] = dose if it differs, or a comment. Unless noted, calls come from the whole dose curve; as a rule, active = well fitted curve in the direction sought with a large enough effect; inconclusive = small, poorly fitted or top-dose-only effect, or another doubt; inactive = no such curve, though single readings can be large; an effect the other way counts as inactive or inconclusive. Unless noted, % is set by controls: 0 for no effect and ±100 for the full control effect.

How did Cc1noc(C)c1CCC(=O)N1CCCC(N2CCN(c3ccc(F)cc3)CC2)C1 (centres undefined) do in these assays?
Sfp inh: 7.2%; G9a block: 19.7%

Results for CCOCCc1nn2c(=O)cc(COC(=O)CNC(=O)c3cccc(C)c3)nc2s1 ?
Tau fluor cs: 2.7%; Tau ThT inhib: -8.9%; Tau FP inhib: 2.5%; G9a block: 13.1%[59 µM]

Results for Cc1c(Cl)cccc1-n1ncc(C(=O)Nc2ccc(Br)cc2F)c1C1CCNCC1 ?
Tau fluor cs: -2.7%; Tau ThT inhib: -12.7%; Tau FP inhib: -4.8%; G9a block: -3.1%[59 µM]

What do the screens show for `CC(C)CC(=O)Nc1c(C(=O)N2CCN(c3ccccc3)CC2)oc2ccccc12`?
Tau fluor cs: -22.8%; Tau ThT inhib: -15.8%; Tau FP inhib: 1.9%; G9a block: 14.1µM*

What do the screens show for `COc1cccc(C(=O)NCCSc2c(-c3ccc(F)cc3)[nH]c3ccccc23)c1OC`?
Tau fluor cs: 5.01µM*[quencher]; Tau ThT inhib: -12.7%; Tau FP inhib: -7.6%; G9a block: -3.5%[59 µM]

What do the screens show for `CC1CC(=O)N(CC(=O)Nc2ccc(F)cc2F)c2ccccc2S1` (centres undefined)?
Tau fluor cs: -6.8%; Tau ThT inhib: -3.7%; Tau FP inhib: -3.0%; G9a block: -5.5%[59 µM]

What do the screens show for `COc1ccc(NC(=O)CN(C)S(=O)(=O)c2ccc3[nH]c4c(c3c2)CCCC4)cc1OC`?
Tau fluor cs: inconclusive; Tau ThT inhib: -15.1%; Tau FP inhib: 14.7%; G9a block: inconclusive

How did O=C(Cc1ccc(F)cc1)N/N=C/c1ccccn1 do in these assays?
Tau fluor cs: 2.2%; Tau ThT inhib: 0.4%; Tau FP inhib: -1.1%; Sfp inh: 56.2µM*; FBPA coupling cs: 0.2; G9a block: 3.98µM*

How did Cc1oc2c(c1C(=O)NCc1cccc(Br)c1)C1=NCCN1C=N2 do in these assays?
Tau fluor cs: -11.6%; Tau ThT inhib: -2.5%; Tau FP inhib: -11.5%; G9a block: 9.8%[59 µM]

How did CSc1nnc(C)c(/C=C/Nc2ccc(F)cc2F)n1 do in these assays?
Tau fluor cs: -10.9%; Tau ThT inhib: 25.1µM*; Tau FP inhib: -3.5%; Sfp inh: -9.9%; FBPA coupling cs: 3.2; G9a block: inconclusive

What do the screens show for `O=C(CN1CCN(c2ccc(O)cc2)CC1)Nc1cc([N+](=O)[O-])ccc1Cl`?
Tau fluor cs: inconclusive; Tau ThT inhib: inconclusive; Tau FP inhib: 8.8%; Sfp inh: inconclusive; FBPA coupling cs: -1.3; G9a block: 5.62µM*

How did O=C(c1ccccc1)N1CCN(Cc2ccccc2)CC1 do in these assays?
Tau fluor cs: 2.2%; Tau ThT inhib: 0.9%; Tau FP inhib: 0.9%; Sfp inh: -17.1%; FBPA coupling cs: 1.2; G9a block: 2µM*

Results for COc1ccc(NC(=S)N2CCN(S(=O)(=O)c3ccc(F)cc3)CC2)cc1 ?
Sfp inh: -0.5%

How did COC(=O)c1ccccc1NC(=O)Cn1cnc2ccc(S(=O)(=O)N3CCC(C)CC3)cc2c1=O do in these assays?
Tau fluor cs: -4.1%; Tau ThT inhib: -4.0%; Tau FP inhib: 2.5%; Sfp inh: 89.1µM*; FBPA coupling cs: 5.6; G9a block: inconclusive

Results for CC1CCCC/C1=N\NC(=S)NCCc1ccccc1 (centres undefined) ?
Tau fluor cs: -15.3%; Tau ThT inhib: inconclusive; Tau FP inhib: 3.4%; Sfp inh: 12.5%; FBPA coupling cs: 2.2; G9a block: inconclusive

What do the screens show for `Cc1cc(C(=O)OCC(=O)NCc2ccc(Cl)cc2)c(C)o1`?
Tau fluor cs: -0.6%; Tau ThT inhib: -7.7%; Tau FP inhib: -4.5%; Sfp inh: -4.4%; FBPA coupling cs: 3.7; G9a block: 28.5%

What do the screens show for `COc1ccccc1NS(=O)(=O)c1cccc(C(=O)N/N=C/c2ccc3c(c2)OCCO3)c1`?
Tau fluor cs: inconclusive; Tau ThT inhib: 1.2%; Tau FP inhib: inconclusive; Sfp inh: 8.5%; FBPA coupling cs: 2.9; G9a block: 4.4%[59 µM]

What do the screens show for `Cc1cc(C)n(-c2nnc(NC34CC5CC(CC(C5)C3)C4)nn2)n1`?
Tau fluor cs: -20.6%; Tau ThT inhib: inconclusive; Tau FP inhib: 3.3%; Sfp inh: 3.1%; FBPA coupling cs: -1.5; G9a block: 22.4µM*

How did CC1(CCc2ccc3c(c2)OCO3)NCCc2c1[nH]c1ccccc21 (centres undefined) do in these assays?
Sfp inh: 2.2%; FBPA coupling cs: -0.9; G9a block: 50.1µM*

How did COc1ccc(OC)c(N2Cc3cc(C)c(C)cc3C2)c1 do in these assays?
Tau fluor cs: -22.1%; Tau ThT inhib: inconclusive; Tau FP inhib: -7.8%; Sfp inh: 1.1%; FBPA coupling cs: -12.5; G9a block: 12.6µM*

How did Cc1cc(Br)ccc1NC(=O)C(NS(=O)(=O)c1cccs1)c1ccccc1 (centres undefined) do in these assays?
Tau fluor cs: -16.8%; Tau ThT inhib: -3.7%; Tau FP inhib: -10.0%; G9a block: 5.0%[59 µM]

How did Cc1cccc(NC(=O)CN2C(=O)S/C(=C\c3ccc(-c4cccc(C(=O)O)c4C)o3)C2=O)c1 do in these assays?
Tau fluor cs: 0.3%; Tau ThT inhib: inconclusive; Tau FP inhib: 5.5%; Sfp inh: -16.7%; FBPA coupling cs: 5.1; G9a block: 12.6µM*

How did NC(=S)n1[nH]c(-c2ccc([N+](=O)[O-])cc2)c(N=Nc2ccccc2[N+](=O)[O-])c1=O do in these assays?
Tau fluor cs: -25.8%; Tau ThT inhib: inconclusive; Tau FP inhib: -1.4%; Sfp inh: 7.3%; FBPA coupling cs: 1.8; G9a block: 0.9%

What do the screens show for `CCC1CCC2(CC1)NC(CO)(CO)CO2` (centres undefined)?
Tau fluor cs: 9.0%; Tau ThT inhib: 3.2%; Tau FP inhib: 3.5%; Sfp inh: 14.7%; FBPA coupling cs: -0.7; G9a block: 11.1%[59 µM]

Results for Cc1ccc2[nH]c(C)c(CC(=O)NCc3ccccc3)c2c1 ?
Sfp inh: 0.3%; FBPA coupling cs: 1.3; G9a block: 6.9%

Results for COc1cc(C2C(C(=O)c3ccc(C)o3)=C(O)C(=O)N2CCN2CCOCC2)ccc1OCCC(C)C (centres undefined) ?
Sfp inh: -7.3%; FBPA coupling cs: -14.0; G9a block: 31.6µM*

What do the screens show for `Cc1ccc2c(c1)CC1(CN2C)C(=O)OC2(CCCCC2)OC1=O`?
Tau fluor cs: -6.8%; Tau ThT inhib: -9.2%; Tau FP inhib: 1.9%; Sfp inh: -4.8%; FBPA coupling cs: -14.0; G9a block: 50.1µM*

What do the screens show for `CNc1nc(-c2ccc([N+](=O)[O-])cc2)cs1`?
Tau fluor cs: -12.8%; Tau ThT inhib: 12.6µM*; Tau FP inhib: 10.8%; Sfp inh: -12.2%; FBPA coupling cs: 3.8; G9a block: -38.1%[59 µM]
